The record followed here is publication PMC4336329 (PLoS ONE, 2015).

Screen size: about 310,000 compounds; about 14,000 (4.5%) showed an effect of 50% or more. The effect is printed as a negative number. Many of the other results were omitted from the sample, so strong results are more common in it than they were.
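Note: peak tail current of the secondary pulse compared with the same well before compound.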

The target in the assay is human ether-à-go-go-related gene (hERG) potassium channel (human, UniProt Q12809). Description: primary screen, population patch clamp on CHO cells stably expressing hERG; higher = less effect of the substance.
Sequence of human ether-à-go-go-related gene (hERG) potassium channel (Q12809 whole entry, looked up): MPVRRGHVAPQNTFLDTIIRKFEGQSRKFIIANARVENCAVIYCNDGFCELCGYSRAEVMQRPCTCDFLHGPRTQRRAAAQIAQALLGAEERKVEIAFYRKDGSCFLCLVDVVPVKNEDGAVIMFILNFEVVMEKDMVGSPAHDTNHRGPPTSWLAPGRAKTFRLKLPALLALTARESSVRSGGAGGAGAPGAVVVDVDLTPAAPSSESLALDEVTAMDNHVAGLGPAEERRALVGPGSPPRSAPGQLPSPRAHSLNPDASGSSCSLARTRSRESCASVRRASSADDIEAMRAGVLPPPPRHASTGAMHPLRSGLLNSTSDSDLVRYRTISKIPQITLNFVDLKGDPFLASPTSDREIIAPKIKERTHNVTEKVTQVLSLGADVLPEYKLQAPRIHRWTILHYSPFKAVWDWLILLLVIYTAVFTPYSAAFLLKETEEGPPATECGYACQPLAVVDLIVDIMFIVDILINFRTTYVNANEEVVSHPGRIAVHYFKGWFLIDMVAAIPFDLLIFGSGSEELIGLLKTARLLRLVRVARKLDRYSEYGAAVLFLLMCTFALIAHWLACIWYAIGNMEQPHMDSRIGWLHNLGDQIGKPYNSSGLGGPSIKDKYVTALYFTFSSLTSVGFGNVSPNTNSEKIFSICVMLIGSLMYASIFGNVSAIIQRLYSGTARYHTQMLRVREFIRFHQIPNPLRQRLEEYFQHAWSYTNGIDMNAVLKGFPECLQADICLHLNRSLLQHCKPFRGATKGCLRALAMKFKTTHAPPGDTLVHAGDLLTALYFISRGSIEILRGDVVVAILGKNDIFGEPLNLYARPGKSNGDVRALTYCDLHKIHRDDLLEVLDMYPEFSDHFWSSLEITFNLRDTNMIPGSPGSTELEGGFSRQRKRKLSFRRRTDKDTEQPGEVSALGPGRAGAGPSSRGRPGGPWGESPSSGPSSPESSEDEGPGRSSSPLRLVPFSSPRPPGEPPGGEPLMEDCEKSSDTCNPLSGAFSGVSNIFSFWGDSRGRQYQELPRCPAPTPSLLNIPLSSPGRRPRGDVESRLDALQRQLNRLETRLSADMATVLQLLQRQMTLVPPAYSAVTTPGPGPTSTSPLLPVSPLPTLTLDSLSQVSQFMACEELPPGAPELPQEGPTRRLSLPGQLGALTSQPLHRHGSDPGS
Take `COP(=O)(OC)/C(C=O)=N/Nc1ccc([N+](=O)[O-])cc1`: the “hERG current change (%, negative = inhibition) at 10uM” value is -36.3%.
Under `O=C(NC1CCCCC1)N1CCN(c2ccccc2)CC1` stands -0.0694%; under `COc1ccc(-c2noc(CCC(=O)NCCCN3CCC(C)CC3)n2)cc1`, -5.81%.
Turning to `FC(F)(F)c1cc(-c2ccccc2)nc2ncnn12`, the “hERG current change (%, negative = inhibition) at 10uM” value was 7.8%.
Next, `c1ccc(-c2cc(-c3ccccc3)[nH]n2)cc1`: 12.3%; `CCOC(=O)N1CCN(CC(O)COCc2ccccc2)CC1.Cl` (stereo not drawn): -4.06%; `CCN1CCN(c2ccc(S(=O)(=O)N3CCOCC3)cc2NC(=O)C(C)Oc2ccc(F)cc2)CC1` (stereo not drawn): -57.4%.
As for `Cc1cc(C=O)c(C)n1-c1ccc(Oc2ccc([N+](=O)[O-])cn2)cc1`, the “hERG current change (%, negative = inhibition) at 10uM” value is recorded as -56.7%.
Take `CCOc1ccc(-c2cnc(NCc3cccc4ccccc34)n2CCOC)cc1.O=C(O)C(=O)O`: the “hERG current change (%, negative = inhibition) at 10uM” value is on record as -58.8%.
Under `Cc1ccc(NC(=O)N2CCC(NC(=O)C(C)(C)C)CC2)cc1` stands 10.1%; under `CNCCc1ccccn1.Cl`, 7.88%; under `CC1Cc2cc(/C(O)=C3\C(=O)C(=O)N(CCN(C)C)C3c3ccccc3F)ccc2O1` (stereo not drawn), 2.94%.
As to `CCN(CC)C(=O)CSc1nc2ccsc2c(=O)n1CCCC(=O)NCCc1ccc(S(N)(=O)=O)cc1`, the “hERG current change (%, negative = inhibition) at 10uM” value is 24.7%.
Next, `Cc1ccc(-n2nc(C(=O)N3CCOCC3)cc2-c2ccc(Cl)cc2)cc1`: -83.3%; `Cc1ccc(C(CNS(=O)(=O)c2ccc(C)cc2)N2CCN(C)CC2)cc1` (stereo not drawn): -62.8%.
Under `COc1ccccc1COn1c(=O)c(-c2ccco2)[n+]([O-])c2ccccc21` stands 5.96%.
Under `Cc1ccc(N2CC(C(=O)N3CCCc4ccccc43)CC2=O)cc1` (stereo not drawn) stands -18.8%.
In the case of `CC(C)C(=O)Nc1ccc(Sc2ccc(F)cc2)cc1`, the “hERG current change (%, negative = inhibition) at 10uM” value is listed as -3.48%.
Turning to `CC1=NN(C(=O)c2ccccc2Cl)C(O)(c2cccnc2)C1` (stereo not drawn), the “hERG current change (%, negative = inhibition) at 10uM” value is recorded as 17.8%.
On to `COC(=O)c1ccc(CNC(=O)/C=C/c2cc([N+](=O)[O-])ccc2OC(F)F)cc1`, for which the “hERG current change (%, negative = inhibition) at 10uM” value is on record as 6.89%.
Next, `O=C(CCCCCn1c(SCc2ccncc2)nc2ccccc2c1=O)NCc1ccco1`: -86%.
Next, `CCn1cc(C2C(C(=O)Nc3cc(C)ccn3)=C(C)NC3=C2C(=O)CC(C)(C)C3)c(C)n1` (stereo not drawn): 11.3%; `S=c1[nH]nc(Cc2sc(-c3ccccc3)nc2-c2ccccc2)o1`: 21.6%; `CCOC(=O)CNC(=O)CSc1nnc(-c2ccncc2)n1-c1ccc(Cl)cc1`: -8.18%.
Next, `CC1=C(C(=O)NC2CC(C)(C)Cc3c2cnn3-c2ccc(C)cc2)OCCO1` (stereo not drawn): 3.64%; `COC(=O)C1=NN(C(=O)c2cccc(Cl)c2)C(O)(C(C)(C)C)C1` (stereo not drawn): 8.11%.
As for `Cc1ccc(OC(=O)c2ccc(S(=O)(=O)N(C)C)cc2)c(-n2nc3ccccc3n2)c1`, the “hERG current change (%, negative = inhibition) at 10uM” value is reported as 3.83%.
Next, `Cc1cccc(C)c1NC(=S)N1CCOCC1`: 9.99%.
With `O=C(COC(=O)CCS(=O)(=O)c1ccccc1)Nc1cc(S(=O)(=O)N2CCCCC2)ccc1Cl`, the “hERG current change (%, negative = inhibition) at 10uM” value is listed as -4.61%.
Under `O=C(CS)Nc1ccc2ccccc2c1` stands 20.8%; under `CCOC(=O)NNC(=S)Nc1c(C)n(C)n(-c2ccccc2)c1=O`, 4.89%; under `COc1ccc(NC(=S)N(CCCN2CCCC2)Cc2ccco2)cc1`, -39.4%.
Under `COc1ccc2cc(-c3[nH]ncc3CN3C[C@@H]4CCC[C@H]3C4)ccc2c1` stands -58.7%.
Next, `O=C(CN1CCc2ccccc2C1)Nc1ccc(Br)cc1`: -34.2%.
Turning to `Cc1ccc(Cn2c(=O)n(-c3ccccc3)c(=O)c3ccc(C(=O)NCc4ccco4)cc32)cc1`, the “hERG current change (%, negative = inhibition) at 10uM” value is -10.1%.
Next, `COc1ccc(/C=C2\S/C(=N/S(=O)(=O)c3cccs3)NC2=O)cc1`: 8.45%.
Next, `O=C(NCCCc1ccccc1)c1cccc([N+](=O)[O-])c1`: -23%; `Cc1ccc(-n2c(SCC(=O)N3CCOCC3)nnc2-c2cccnc2)cc1C`: -16.9%; `Cc1ccc(C)c(NC(=O)CN2C(=O)COc3ccc(S(=O)(=O)N4CCCC4)cc32)c1`: -0.517%.
Next, `CCN(c1cccc(C)c1)S(=O)(=O)c1ccc2c(c1)NC(=O)CS2`: -7.28%; `CC(=O)Nc1ccc(NC(=O)C23CC4CC(C2)CC(n2cnc(Br)n2)(C4)C3)cc1`: -63.4%.
As for `CCc1ccc(OCC(=O)N/N=C/c2cc([N+](=O)[O-])ccc2N2CCOCC2)cc1`, the “hERG current change (%, negative = inhibition) at 10uM” value is on record as -14.6%.
Next, `COC(=O)c1ccc(N=C(c2ccccc2)c2c(O)n(C)c(=O)n(C)c2=O)cc1`: 6.79%; `O=C(c1ccccc1Br)N1N=C(c2ccccc2)CC1c1ccccc1F` (stereo not drawn): 15.7%.
On to `Cc1cccc(OCC(=O)N/N=C2/SCC(=O)N2Cc2ccco2)c1`, for which the “hERG current change (%, negative = inhibition) at 10uM” value came out at -25.4%.
Under `COCCN1C(=O)CS/C1=C(/C#N)C(=O)NCc1ccco1` stands -7.92%; under `CCOC(=O)c1c(C)nc2c(c1-c1ccccc1)C(=O)CC(C)(C)C2`, -16.8%; under `CC(C)(C)OC(=O)CNC(=O)c1nc[nH]c1C(=O)NCC(=O)OC(C)(C)C`, 3.98%.
Under `Cc1ccc(-n2nnnc2SCc2ccc(C(=O)O)cc2)cc1C` stands -70.7%; under `Cc1ccccc1C(=O)NC(=S)NCCC1=CCCCC1`, 13.4%.
Under `C/C(=N\Nc1ccc([N+](=O)[O-])cc1)c1ccc(O)cc1` stands -1.55%.
Regarding `Cc1ccc(C(=O)Nc2cc3c(oc2=O)CCCC3=O)cc1`, the “hERG current change (%, negative = inhibition) at 10uM” value is given as -2.47%.
Next, `CCN(CC)S(=O)(=O)c1cccc(C(=O)Nc2nncs2)c1`: 1.66%; `COc1ccc(-c2cc(C(=O)OCC(=O)N3CCCC3)c3ccccc3n2)cc1`: -19.1%.
Turning to `COC(=O)COc1ccc(S(=O)(=O)Nc2ccc(NC(C)=O)cc2)cc1C`, the “hERG current change (%, negative = inhibition) at 10uM” value is listed as 19.8%.
As for `CS(=O)(=O)c1cccc(C(=O)Nc2ccc(-c3nc4ccccc4[nH]3)cc2)c1`, the “hERG current change (%, negative = inhibition) at 10uM” value is reported as 11.5%.
In the case of `CC(C)C[C@@H](CC#N)N1CCN(CCc2ccccc2)CCC1=O`, the “hERG current change (%, negative = inhibition) at 10uM” value was 2.01%.
Under `CC(=O)Nc1ccc(NC(=O)C2CC(=O)N(c3cccc(C)c3C)C2)cc1` (stereo not drawn) stands 9.48%; under `O=C(NCC1CCCO1)c1ccc(COc2ccccc2)cc1` (stereo not drawn), -56.3%.
Take `CC(=O)C1=C(O)C(=O)N(c2ccc(Br)cn2)C1c1ccccc1[N+](=O)[O-]` (stereo not drawn): the “hERG current change (%, negative = inhibition) at 10uM” value is 20.2%.
